Assay outcomes as filed in PubChem.
Rows were chosen to be rich in hits. Some 11% of all compounds tested hit in one or more screens of this group.
JMJD2A Tudor = qHTS Assay for Inhibitors of JMJD2A-Tudor Domain; Lysine-specific demethylase 4A (Homo sapiens), O75164; AlphaScreen JMJD2A-Tudor / H3K4me3 peptide binding; Potency, µM (top dose mostly 114 µM), inactives show top-dose activity change, negative = inhibition, usual class: inhibitors; 390,000 tested, 4.4% active; AID 504339, 2011; note: % is set by controls: 0 for no effect and ±100 for the full control effect; nearly all actives have a fitted effect of over 50% in size
L3MBTL1 block = qHTS Assay for the Inhibitors of L3MBTL1; AlphaScreen L3MBTL1–H3K9me1 peptide binding; Lethal(3)malignant brain tumor-like protein 1 (Homo sapiens), Q9Y468; 230,000 tested, 0.66% active; AID 485360, 2010; Potency, µM (doses to about 57.1 µM), without a hit: top-dose activity, negative = inhibition, most hits filed as inhibitors; note: % is set by controls: 0 for no effect and ±100 for the full control effect; nearly all actives have a fitted effect of over 60% in size
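AlphaScreen proximity signal between nickel-chelate acceptor and streptavidin donor beads (final 10 ug/mL) reports binding of 50 nM L3MBTL1 to 75 nM biotin-H3 K9me1 peptide; complex incubated with compounds 30 min at room temperature; cefsulodin titration as control.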
BAZ2B block = qHTS Assay for Inhibitors of BAZ2B. AID 504333, 2011. AlphaScreen BAZ2B-H3K14Ac peptide displacement. Potency, µM (top dose mostly 114 µM), without a hit: at the top dose activity change, negative = inhibition, usual class: inhibitors. Bromodomain adjacent to zinc finger domain protein 2B (Homo sapiens), Q9UIF8. 360,000 tested, 4.4% active; note: % is set by controls: 0 for no effect and ±100 for the full control effect; nearly all actives have a fitted effect of over 60% in size
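In this displacement format the biotinylated H3(5-23) peptide acetylated at Lys14 serves as ligand at 50 nM, with BAZ2B at 50 nM in PBS pH 7.4 containing 0.01% Tween-20. Donor and acceptor beads are 10 ug/mL final.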
G9a block = qHTS Assay for Inhibitors of Histone Lysine Methyltransferase G9a; Histone-lysine N-methyltransferase EHMT2 (Homo sapiens), Q96KQ7; G9a H3K9 monomethylation, AlphaScreen, 2 h; Potency, µM (titrated, usually from 102 µM), without a hit: at the top dose activity, negative = inhibition, hits mostly inhibitors; 350,000 tested, 8.8% active; note: % is set by controls: 0 for no effect and ±100 for the full control effect; nearly all actives have a fitted effect of over 75% in size
Target sequence (Q96KQ7 913-1193 limits assumed): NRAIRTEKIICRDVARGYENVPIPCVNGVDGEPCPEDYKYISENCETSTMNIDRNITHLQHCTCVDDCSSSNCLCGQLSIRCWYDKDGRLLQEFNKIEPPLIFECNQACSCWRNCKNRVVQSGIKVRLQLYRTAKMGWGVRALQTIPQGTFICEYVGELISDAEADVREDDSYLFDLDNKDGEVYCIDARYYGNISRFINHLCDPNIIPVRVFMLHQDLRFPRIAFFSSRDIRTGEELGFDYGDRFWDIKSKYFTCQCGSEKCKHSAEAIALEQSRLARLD
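Methyltransferase reactions run at room temperature for 2 h (20 nM enzyme, 500 nM biotin-H3K9 peptide, 20 uM SAM) after a 15 min compound preincubation; product detected by AlphaScreen beads and anti-H3K9me1 antibody.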
HP1b binding inh = HTS for Inhibitors of HP1-beta Chromodomain Interactions with Methylated Histone Tails | AlphaScreen HP1-beta / biotin-H3K9me3 peptide binding | AID 540317, 2011 | Potency, µM (titrated, usually from 114 µM), for inactives: at the highest dose activity change, negative = inhibition, hits mostly inhibitors | Chromobox protein homolog 1 (Homo sapiens), P83916 | 390,000 tested, 0.56% active; note: nearly all actives have a fitted effect of over 70% in size
Target sequence (P83916 whole entry, looked up): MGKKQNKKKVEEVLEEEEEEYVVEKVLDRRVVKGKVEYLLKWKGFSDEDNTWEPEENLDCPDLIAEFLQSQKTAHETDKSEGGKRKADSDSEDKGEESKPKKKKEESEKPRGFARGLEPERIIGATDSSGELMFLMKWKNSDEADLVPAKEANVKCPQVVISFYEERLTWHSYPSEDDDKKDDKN
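Compound inhibition of the preformed complex between 50 nM HP1-beta and 50 nM biotinylated H3K9me3 peptide was read by AlphaScreen. Buffer was PBS pH 7.4 with 0.01% Tween-20. Incubations ran 30 min at room temperature, with 10 ug/mL donor/acceptor beads.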
Numbers without * were called inactive; ? = inconclusive; . = no result given; [ ] = remark or other dose. Calls come from the whole dose curve; as a rule, active = well fitted inhibition curve with a large enough effect; inconclusive = small, poorly fitted or top-dose-only effect; inactive = no such curve, though single readings can be large or run the other way. Potency is the fitted concentration of half-maximal effect.

SMILES	JMJD2A Tudor	L3MBTL1 block	BAZ2B block	G9a block	HP1b binding inh
Cc1ccc(S(=O)(=O)/C=C/C#N)cc1	.	.	.	1.6µM*	.
Cc1cc(C)c2nc(N(CCN(C)C)C(=O)c3ccc4ccccc4c3)sc2c1	40µM*	.	?	40µM*	-12%
Cc1ccc(NC(=O)CCC(=O)NNC(=O)c2ccccc2[N+](=O)[O-])c(C)c1	-2%	9%	-8%	50µM*	32%
C#CCOc1c(Br)cc(/C=N/O)cc1OCC	-1%	.	5%	29%[59 µM]	27%
O=C(Nc1ccc(-c2ccccc2)cc1)c1ccccc1	11%	-3%[2.29 µM]	13%	-12%[0.501 µM]	31%
Cn1c(=O)c2c(nc(SCC(=O)O)n2Cc2cc3c(cc2Cl)OCO3)n(C)c1=O	45µM*	.	?	?	58%
CNC(C)C#Cc1ccc2c(=O)c3c(OC)cccc3oc2c1 (stereo unspecified)	.	7%	-6%	.	.
Cc1cc(C)c(NC(=O)CCC(=O)N2Cc3ccccc3Oc3ncccc32)c(C)c1	-21%	.	12%[57.1 µM]	3%[59 µM]	0%
CCOc1cc(-c2sc(Nc3ccccc3)n[n+]2C)ccc1OC	-11%	-5%	?	45µM*	52%
Cc1ccc(S(=O)(=O)c2cnc(SC(C)C(=O)Nc3ccccc3)[nH]c2=O)cc1 (stereo unspecified)	-20%	.	-1%	0%[59 µM]	35%
CCOc1ccccc1NS(=O)(=O)c1cnc(N)nc1	-14%	.	3%	10%[59 µM]	23%[57 µM]
CC(C)COCc1ccc(O)c2ncccc12	45µM*	20µM*	25µM*	-11%[59 µM]	16%
Cc1cccc(-n2c(SCC(=O)Nc3ccccc3C)nc3c(oc4ccccc43)c2=O)c1	4%	.	1%	-4%[59 µM]	28%
O=S(=O)(c1ccc(Br)cc1)c1nc(-c2ccco2)oc1NCC1CCCO1 (stereo unspecified)	-8%	4%	?	35µM*	35%
CC(C)Oc1ccc(C(=O)N(Cc2ccc(N(C)C)cc2)C2CCS(=O)(=O)C2)cc1 (stereo unspecified)	-35%	.	-34%	?	7%
C/C(N)=C(/C#N)C(=O)CSc1nnc(Nc2ccccc2C)s1	-21%	-10%	-31%	-32%	28%
O=[N+]([O-])c1ccccc1S(=O)(=O)N1CCN(Cc2ccccc2)CC1	?	0%	?	79µM*	4%
CC1CCN(c2oc(-c3ccc(COc4ccccc4)o3)nc2C#N)CC1	?	.	?	5µM*	-15%
O=[N+]([O-])c1cc(/C=N/n2c(-c3cccnc3)n[nH]c2=S)ccc1Cl	40µM*	?	?	1.3µM*	-8%
Cc1ccnc2nc(C(=O)Nc3nnc(CC(C)C)s3)nn12	45µM*	.	-35%	25µM*	17%
Cc1ccc(Nc2nc(C)nc(N)c2S(=O)(=O)c2ccccc2)cc1	-16%	.	-18%	8%[59 µM]	3%
O=[N+]([O-])c1cccc(/C([O-])=C(/C(=S)Nc2ccccc2)[n+]2ccccc2)c1	?	4%	-23%	10µM*	-19%
COc1ccc(N2CCCC2)c(NC(=O)COc2ccccc2Cl)c1	-13%	.	?	35µM*	-7%
Cc1c(C(=O)NNC(=S)Nc2ccc(S(N)(=O)=O)cc2)oc2ccccc12	?	.	-38%	11µM*	-10%
O=C(Cn1c(=O)n(-c2ccc(Cl)cc2)c(=O)c2c3c(sc21)CCCCC3)Nc1cccc(Cl)c1	5%	.	-1%	11%[59 µM]	29%
SMILES	JMJD2A Tudor	L3MBTL1 block	BAZ2B block	G9a block	HP1b binding inh
O=C(N/N=C/C=C/c1ccccc1)c1ccncc1	?	27%	4%	42%[59 µM]	13%
Cc1ccccc1C(=O)NNC(=O)/C=C\C(=O)O	50µM*	-1%	0%	4.5µM*	-32%
CCOC(=O)N1CCN(/[N+]([O-])=N/Oc2ccc([N+](=O)[O-])cc2[N+](=O)[O-])CC1	-19%	.	.	18µM*	63%
COC(=O)c1ccccc1NC(=O)Cn1cc(S(=O)(=O)Cc2ccccc2F)c2ccccc21	-21%	.	?	-25%[59 µM]	15%
CC(C)c1ccc(C2N=C(N)Nc3nc4ccccc4n32)cc1 (stereo unspecified)	-11%	.	-28%	-7%[59 µM]	51%
CCc1ccc(S(=O)(=O)c2nnn3c2nc(Nc2cccc(C)c2C)c2sccc23)cc1	-11%	.	-9%	3%[59 µM]	32%
COc1ccc2c(c1[N+](=O)[O-])CCC/C2=N/OC(=O)c1ccccc1SC	-25%	-7%	?	45µM*	16%
O=C(Nc1ccccc1)N1CCCC2(CCN(S(=O)(=O)c3ccccc3)CC2)C1	.	.	.	0%[12.7 µM]	.
CN1CCN(S(=O)(=O)c2ccc(NC(=S)NC(=O)c3ccc(Cl)cc3)cc2)CC1	?	2%	8%	18µM*	?
Cc1ccccc1-n1nnnc1SC(C)C(=O)Nc1ccc(N2CCN(C)CC2)cc1 (stereo unspecified)	?	.	?	-8%[12.7 µM]	-1%
CCOc1ccc(C2/C(=C(\O)c3ccc4c(c3)OCCO4)C(=O)C(=O)N2CCN2CCOCC2)cc1OC (stereo unspecified)	-6%	.	-33%	45µM*	18%
COC(=O)CNC(=O)C1CCCN1C(=O)OC(C)(C)C (stereo unspecified)	-16%	.	3%	8%[12.7 µM]	28%
COc1ccccc1N1CCN(C(=O)CCCn2nc(C)c([N+](=O)[O-])c2C)CC1	-7%	4%	-1%	-6%	23%
CNC(C)C#Cc1ccc2oc3cccc(OC)c3c(=O)c2c1 (stereo unspecified)	-15%	-2%	-23%	45µM*	27%
CC(=O)Nc1ccc(S(=O)(=O)NCc2ccccn2)cc1	5µM*	7%	6%	13%[59 µM]	-4%
Cc1cc(/C=C2\SC(=S)NC2=O)c(C)[nH]1	?	-18%	45µM*	.	-23%
CCCc1c(C(=O)Nc2ccc(F)cc2F)cnn1-c1ccccc1	5%	-2%	0%	7%	91%
COc1cc(CNc2ccc3c(c2)CCC3)cc(OC)c1O	4µM*	-15%	40µM*	?	32µM*
CC(=O)c1cccc(NC(=O)CCc2c(C)nc3nc(CN)nn3c2C)c1	?	.	50µM*	16µM*	21%
COCc1cc(S(=O)c2ccc(Cl)cc2)nc(C)n1 (stereo unspecified)	8%	-9%	5%	?	68%
CCc1ccc(CNC(=O)CCc2c(C)nn(-c3ccc(N4CCCC4)nn3)c2C)cc1	-13%	.	?	11%[59 µM]	33%
CC(NC(=O)Nc1ccc(Cl)c(Cl)c1)C(c1ccccc1)N1CCOCC1 (stereo unspecified)	-6%	?	-1%	0%	41%
O=c1[nH]cnc2nc[nH]c12	.	.	.	-5%[12.7 µM]	.
COc1ccc(OC)c(NC(=O)CN2C(=O)COc3ccc(S(=O)(=O)NC4CCCC4)cc32)c1	-12%	.	2%	6%[59 µM]	21%
C=CCOC(=O)c1[nH]c2c(c1C)C(=O)CC(c1ccco1)C2 (stereo unspecified)	20µM*	?	50µM*	?	28µM*
